A short description of assay [1]: Tanguay_ZF_120hpf_JAW_legacy: (Legacy) Oregon State University Tanguay Lab 120 Hour Post-fertilization zebrafish Assay for Jaw Malformation (AID 2283638). The method in brief: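 Static waterborne exposure of dechorionated wild-type (Tropical 5D) zebrafish from 6 to 120 hpf at 28C, 0.64% DMSO vehicle; 5uM trimethyltin chloride served as positive control. Jaw morphology recorded as binary at 120 hpf.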

Assay [2] can be described thus: Tanguay_ZF_120hpf_OTIC_legacy: (Legacy) Oregon State University Tanguay Lab 120 Hour Post-fertilization zebrafish Assay for Otic Vesicle Malformation (AID 2283639). In a few lines: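 Otic vesicle malformation is read as a yes/no morphology call at 120 hpf. Exposure is static at 28C with 0.64% (vol/vol) DMSO; embryos that die are excluded from non-mortality endpoints.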

Assay [3] in a line: Tanguay_ZF_120hpf_PE_legacy: (Legacy) Oregon State University Tanguay Lab 120 Hour Post-fertilization zebrafish Assay for Pericardial Edema (AID 2283640).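 For AC50: potency for increased incidence of pericardial edema versus DMSO baseline.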 The method in brief:
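Read-out is the presence or absence of pericardial edema at 120 hpf under brightfield, with gain of signal fitted against DMSO controls. Larvae (5D wild-type) were statically exposed at 28C with 0.64% final DMSO.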

A short description of assay [4]: Tanguay_ZF_120hpf_SOMI_legacy: (Legacy) Oregon State University Tanguay Lab 120 Hour Post-fertilization zebrafish Assay for Somite Malformation (AID 2283647). In a few lines: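 5D WT zebrafish; chorion removed 4 hpf; 1 embryo/well from 6 hpf; static exposure to 120 hpf, 28C, 0.64% DMSO final. Endpoint: somite malformation, binary, brightfield. Mortality excluded.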

Assay [5] can be described thus: Tanguay_ZF_120hpf_PFIN_legacy: (Legacy) Oregon State University Tanguay Lab 120 Hour Post-fertilization zebrafish Assay for Pectoral Fin Malformation (AID 2283648).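 Note: each larva judged yes or no for fin defect by brightfield with dead larvae skipped.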 In a few lines:
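5D WT zebrafish; pronase dechorionation 4 hpf; 1 embryo/well at 6 hpf; static exposure to 120 hpf, 28C, sealed, foil-covered; final DMSO 0.64% v/v; 5 uM trimethyltin chloride positive control; fin defect scored yes/no.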

Assay [6] in a line: Tanguay_ZF_120hpf_CFIN_legacy: (Legacy) Oregon State University Tanguay Lab 120 Hour Post-fertilization zebrafish Assay for Caudal Fin Malformation (AID 2283649). The method in brief:
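Embryos were collected from Tropical 5D wild-type adults and dechorionated at 4 hpf. At 6 hpf each was exposed, one per well, at 0.64% DMSO and 28C. At 120 hpf fin morphology was scored; dead embryos were excluded.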

Assay [7] in a line: Tanguay_ZF_120hpf_SWIM_legacy: (Legacy) Oregon State University Tanguay Lab 120 Hour Post-fertilization zebrafish Assay for Swim Bladder Malformation (AID 2283654).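 Note: swim bladder malformation in each larva scored yes or no under brightfield.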 The method in brief:
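Embryos lacking chorions were exposed individually and statically to test chemical from 6 to 120 hpf at 28C, with 0.64% DMSO as vehicle. At 120 hpf, swim bladder malformation was recorded as present or absent by brightfield microscopy.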

Assay [8] is described as follows: Tanguay_ZF_120hpf_NC_legacy: (Legacy) Oregon State University Tanguay Lab 120 Hour Post-fertilization zebrafish Assay for Notochord and Tail Malformation (AID 2283656). In a few lines:
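Dechorionated 5D zebrafish, 1/well from 6 hpf; static exposure to 120 hpf, 28C, sealed, dark; final DMSO 0.64% v/v. NC scored binary (present/absent); dead embryos not scored. Fit vs DMSO baseline, gain direction.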

Assay [9] can be described thus: Tanguay_ZF_120hpf_TR_legacy: (Legacy) Oregon State University Tanguay Lab 120 Hour Post-fertilization zebrafish Assay for Touch Response (AID 2283667). The method in brief:
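5D WT embryos; static exposure to 120 hpf, 28C, sealed/dark; DMSO 0.64% v/v final. TR scored present/absent; dead embryos excluded. Pos ctrl 5uM trimethyltin chloride.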

Assay [10] relates to Thyroperoxidase (TPO), gene 54314. Kind of assay: CCTE_Simmons_AUR_rTPO: CCTE's Amplex UltraRed Assay for Thyroperoxidase (TPO) Inhibition, Simmons Lab (AID 2283662).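 Note: potency for loss of signal meaning inhibition of peroxidase activity.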 In a few lines: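 Endpoint is decreased Amplex UltraRed fluorescence after a 30-min, 37C reaction of rat thyroid microsomes with 300 uM H2O2. Eight test concentrations (5 nM–87.5 uM final) in 0.5% DMSO, three biological replicates each.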

Assay [11] in a line: CCTE_Simmons_CellTiterGLO_HEK293T: Viability Assessment in CCTE's Assays for Thyroperoxidase (TPO) Inhibition, Simmons Lab (AID 2283665).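 For AC50: cells exposed to compound for 24 h before readout; actives reduce ATP signal below DMSO vehicle meaning cytotoxicity.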 The method in brief:
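Cytotoxicity counter-screen: human HEK293T cells in low-serum (1% FBS) medium receive test chemical, 5 nM to 87.5 uM final, for 24 h; ATP is quantified by luciferase luminescence.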
Background: Cellular ATP, detected with luciferase, serves as a proxy for viable cell number.

Assay [12] can be described thus: Tanguay_ZF_120hpf_BRAI_legacy: (Legacy) Oregon State University Tanguay Lab 120 Hour Post-fertilization zebrafish Assay for Brain Malformation (AID 2283641). In a few lines: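 Brain malformation in Tropical 5D zebrafish was recorded as a binary endpoint after static compound exposure from early development to 120 hpf at 28C. Activity was analysed against DMSO as negative control.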

Assay [13] can be described thus: Tanguay_ZF_120hpf_CIRC_legacy: (Legacy) Oregon State University Tanguay Lab 120 Hour Post-fertilization zebrafish Assay for Circulatory Malformation (AID 2283651). The method in brief:
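Using wild-type Tropical 5D zebrafish, we exposed dechorionated embryos from 6 to 120 hpf in embryo medium with 0.64% DMSO. Circulatory defects were scored as present or absent; 5uM trimethyltin chloride served as positive control.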

Assay [14] is described as follows: Tanguay_ZF_120hpf_TRUN_legacy: (Legacy) Oregon State University Tanguay Lab 120 Hour Post-fertilization zebrafish Assay for Truncated Body (AID 2283655). The method in brief: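 5D wild-type larvae; pronase dechorionation; static exposure 6→120 hpf, 28C; DMSO 0.64% final; 5uM trimethyltin chloride positive control. Readout: presence/absence of truncated body, analyzed relative to DMSO.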

Assay [15] in a line: Tanguay_ZF_120hpf_PIG_legacy: (Legacy) Oregon State University Tanguay Lab 120 Hour Post-fertilization zebrafish Assay for Pigmentation Malformation (AID 2283650). The method in brief:
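Pronase dechorionation at 4 hpf; embryos plated at 6 hpf, one per well; static exposure, sealed and foil-covered, 28C, to 120 hpf; pigmentation read by brightfield, binary; DMSO 0.64% baseline, 5uM trimethyltin chloride positive control.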

Read-out in assay [16]: kallikrein-3 (KLK3), KLK3 (gene 354)
The assay is described as follows: LTEA_HepaRG_KLK3: Life Technologies and Expression Analysis (LTEA) Assay for kallikrein-3 (KLK3) using HepaRG (AID 2283652; active = hit-call score of the fitted dose curve at least 0.9, where 1 is the maximum; inactive = score below 0.9). To be noted: mRNA level, 48 h; actives raise or lower the signal. The method in brief:
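Differentiated human HepaRG cells in serum-free induction medium exposed 48 h in duplicate, eight-point half-log series from 100 uM in 0.5% DMSO. KLK3 mRNA by qRT-PCR, normalised to ACTB, GAPDH, POLR2A; bidirectional fit versus DMSO.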

Read-out in assay [17]: solute carrier (SLC22A6), SLC22A6 (gene 9356)
The assay is described as follows: LTEA_HepaRG_SLC22A6: Life Technologies and Expression Analysis (LTEA) Assay for solute carrier (SLC22A6) using HepaRG (AID 2283653; active = hit-call score of the fitted dose curve at least 0.9, where 1 is the maximum; inactive = score below 0.9). The conditions noted are these: mRNA level, 48 h; actives raise or lower the signal. The method in brief:
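This endpoint tracks SLC22A6 mRNA induction or suppression in human HepaRG cultures after 48 h dosing, concentrations reaching 100 uM. Values derive from bidirectional fitting against DMSO controls.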

Read-out in assay [18]: solute carrier (SLC10A1), SLC10A1 (gene 6554)
The assay is described as follows: LTEA_HepaRG_SLC10A1: Life Technologies and Expression Analysis (LTEA) Assay for solute carrier (SLC10A1) using HepaRG (AID 2283657; active = hit-call score of the fitted dose curve at least 0.9, where 1 is the maximum; inactive = score below 0.9). The conditions noted are these: mRNA level, 48 h; actives raise or lower the signal. The method in brief: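 Transcript levels were measured by qRT-PCR after human HepaRG cells received test chemical for 48 hours, up to 100 uM in half-log dilutions. Values come from bidirectional concentration-response fitting relative to 0.5% DMSO vehicle.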

Read-out in assay [19]: matrix metalloproteinase-1 (MMP1), MMP1 (gene 4312)
Kind of assay: LTEA_HepaRG_MMP1: Life Technologies and Expression Analysis (LTEA) Assay for matrix metalloproteinase-1 (MMP1) using HepaRG (AID 2283658; active = hit-call score of the fitted dose curve at least 0.9, where 1 is the maximum; inactive = score below 0.9). The conditions noted are these: mRNA level, 48 h; actives raise or lower the signal. The method in brief: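 Bidirectional concentration-response fitting relative to 0.5% DMSO gives the endpoint, derived from MMP1 mRNA levels (qRT-PCR) in human HepaRG cells treated 48 h with chemicals up to 100 uM.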

Read-out in assay [20]: Cytochrome P450 (CYP24A1_1), CYP24A1 (gene 1591)
Kind of assay: LTEA_HepaRG_CYP24A1_1: Life Technologies and Expression Analysis (LTEA) Assay for Cytochrome P450 (CYP24A1_1) using HepaRG (AID 2283671; active = hit-call score of the fitted dose curve at least 0.9, where 1 is the maximum; inactive = score below 0.9). To be noted: mRNA level, 48 h; actives raise or lower the signal. The method in brief: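 In this test, gene induction or suppression of CYP24A1 in human HepaRG liver cells is measured by qRT-PCR after 48 h chemical treatment (eight concentrations, maximum 100 uM). Values are fitted bidirectionally relative to DMSO.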

Records with an inconclusive call do not appear. Activity calls are given as the source filed them. Rule for the calls, unless noted: active = hit-call score of the fitted dose curve at least 0.9, where 1 is the maximum; inconclusive = response in the unintended direction; inactive = score below 0.9.

We go through 11 compounds from PubChem BioAssay (EPA / NIEHS).

Broadly, the AC50 is the midpoint of the concentration-response curve, whichever way the signal moves.

Regarding `C[C@]12CC[C@@H]3c4ccc(O)cc4CC[C@H]3[C@@H]1CCC2=O`, the outcome in assay [1], in assay [2], in assay [3], in assay [4], in assay [5] and in assay [6] was inactive. For the same compound, the compound was classed as inactive in assay [7], in assay [8] and in assay [9].
Turning to `CO[C@H]1/C=C/O[C@@]2(C)Oc3c(C)c(O)c4c(O)c(c(/C=N/N5CCN(C)CC5)c(O)c4c3C2=O)NC(=O)/C(C)=C\C=C\[C@H](C)[C@H](O)[C@@H](C)[C@@H](O)[C@@H](C)[C@H](OC(C)=O)[C@@H]1C`, the call in assay [1], in assay [2], in assay [3], in assay [4], in [5] and in assay [6] was inactive. In addition, the outcome in assay [7], in assay [11] and in [9] was inactive. Further, the AC50 in assay [10] is 3.3 µM (active).
With `CCCCCCCCN(C)CCCCCCCC`, the result in [1], in assay [3], in [12], in assay [4], in assay [5] and in [6] was inactive. The compound was classed as inactive in assay [13], in assay [14], in assay [8] and in [9].
As for `O=C(OCCCCCCOC(=O)c1ccccc1)c1ccccc1`, the call in assay [1], in assay [3], in assay [4], in assay [6], in assay [13] and in [8] was inactive. Besides, the result in assay [9] was inactive.
Turning to `CCN(Cc1cccc(S(=O)(=O)O)c1)c1ccc(C(=C2C=CC(=[N+](CC)Cc3cccc(S(=O)(=O)O)c3)C=C2)c2ccccc2S(=O)(=O)[O-])cc1`, the outcome in [1], in [2], in [3], in [4], in [5] and in assay [6] was inactive. For the same compound, in assay [9], the call was inactive. In addition, the figures for the concentration at half-maximal activity (AC50) in [10] and in [11] were 19.2 µM (active) and 4.21 µM (active), respectively.
For `CC(C)(c1cc(Br)c(O)c(Br)c1)c1cc(Br)c(O)c(Br)c1`, the call in assay [1], in assay [2], in assay [3], in assay [12], in assay [6] and in assay [14] was inactive. Besides, the outcome in [8] and in [9] was inactive. Further, the AC50 is 18.5 µM (active) in assay [10] and 14.7 µM (active) in [11].
For `Cc1ccc2oc(CN(Cc3ccccc3)C(=O)Nc3c(F)cc(F)cc3F)c(-c3ccc(Cl)cc3)c2c1`, the compound was classed as inactive in [1], in [2], in [3], in assay [12], in assay [4] and in assay [6]. Besides, the compound was classed as inactive in assay [15], in [8] and in assay [9].
For the compound `COc1cccc([C@H](O)C2CCN(CCc3ccc(F)cc3)CC2)c1OC`, the compound was classed as inactive in [1], in [2], in assay [12], in assay [4], in [6] and in [8]. Besides, in assay [9], the result was inactive. Besides, in [3], the AC50 is 38.7 µM (active).
On to `CN1C(=O)CC[C@H]1c1cccnc1`, for which the result in [1], in assay [3], in assay [12], in [4], in assay [5] and in [6] was inactive. Moreover, the compound was classed as inactive in assay [7], in assay [8] and in [9].
`CC(C)(C)c1csc(-c2cc3cc(OCc4ccccc4CC(=O)O)ccc3o2)n1`: the call in [1], in assay [2], in [3], in assay [12], in assay [4] and in assay [5] was inactive. Further, the call in [13], in [16], in [17], in [7], in [8] and in [19] was inactive. The outcome in assay [9] and in assay [20] was inactive. Also, the AC50 was 24.4 µM (active) in [18], 43.8 µM (active) in assay [10] and 22.4 µM (active) in assay [11].
Regarding `Cc1cn([C@H]2C[C@H](N=[N+]=[N-])[C@@H](CO)O2)c(=O)[nH]c1=O`, the compound was classed as inactive in [1], in [2], in assay [3], in assay [4], in assay [6] and in assay [7]. Besides, the compound was called inactive in [14], in assay [8] and in assay [9].
